Source: PubChem
Compounds with a hit are over-represented: about 11% of the library has one in this group of screens.
ALOX12 inhib: qHTS Assay for Inhibitors of 12-hLO (12-human lipoxygenase). Polyunsaturated fatty acid lipoxygenase ALOX12 (Homo sapiens), P18054. purified 12-hLO, xylenol orange hydroperoxide absorbance. Potency, µM (titrated, usually from 57.1 µM), hits mostly inhibitors. 150,000 tested, 0.12% active. AID 1452, 2008; also: nearly all actives have a fitted effect of over 55% in size
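Purified human 12hLO (150 nM final) was preincubated with compounds for 15 min at room temperature in 25 mM Hepes pH 7.0, 0.01% Triton X-100, then reacted with 40 uM arachidonic acid for 30 min. Hydroperoxide was detected with ferrous iron/xylenol orange.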
PNC inhibitor: High Content Assay for Compounds that inhibit the Assembly of the Perinucleolar Compartment; PC3M PTB-GFP, PNC prevalence imaging, 16 h; hits give low values; activity change (PNC), negative = inhibition, % at 10 µM; 140,000 tested, 3.1% active; AID 2417, 2010;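 active = readout at or below -70, meaning at least 70% loss of cells showing the perinucleolar compartment, a nuclear body marking cancer cells; inconclusive = readout between -30 and a set limit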
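PC3M cells stably expressing PTB-GFP, 750–1000 cells/well, treated 16 h at 37 °C with compound (23 nl of library stock), in duplicate. After paraformaldehyde fixation and Hoechst stain, imaged at 20x; PNC prevalence scored by image analysis.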
HPGD block: qHTS Assay for Inhibitors of HPGD (15-Hydroxyprostaglandin Dehydrogenase); purified HPGD, NADH fluorescence kinetic, PGE2 substrate; Potency, µM, hits mostly inhibitors; 150,000 tested, 4.3% active; active = well fitted inhibition curve with a large enough effect, not every such curve was filed as active; inconclusive = small, poorly fitted or top-dose-only effect, or another doubt; inactive = no such curve, though single readings can be large or run the other way
Target sequence (P15428 whole entry, looked up): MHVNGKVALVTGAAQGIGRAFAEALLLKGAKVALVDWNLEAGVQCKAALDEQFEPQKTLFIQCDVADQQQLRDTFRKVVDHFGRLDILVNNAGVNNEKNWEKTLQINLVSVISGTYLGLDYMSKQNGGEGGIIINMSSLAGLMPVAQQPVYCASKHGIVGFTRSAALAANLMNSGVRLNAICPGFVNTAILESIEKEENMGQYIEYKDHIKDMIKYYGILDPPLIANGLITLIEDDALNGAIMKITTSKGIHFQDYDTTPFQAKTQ
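NADH formation kinetics: reaction with 30 uM PGE2 and 1 mM NAD+ (final), 20 nM enzyme, Tris-HCl pH 8 with Tween 20, after 15 min compound preincubation at room temperature. Fluorescence change, last versus first of five reads.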
IMPase cell inh: qHTS Assay for Identifying the Cell-Membrane Permeable IMPase Inhibitors | CHO-M1 cells, IP1 accumulation, HTRF TR-FRET ratio | 120,000 tested, under 10 active | Inositol monophosphatase 1 (Rattus norvegicus), P97697 | inhibition (IP1 accumulation), % at 46.1 µM; active = well fitted curve in the direction sought with a large enough effect in the signal ratio, not every such curve was filed as active; inconclusive = small, poorly fitted or top-dose-only effect, or a change in a side signal; inactive = no such curve, though single readings can be large or run the other way; the % refers to the signal ratio;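 also: cells stimulated with carbachol in lithium chloride buffer; higher means more IMPase inhibition seen as more IP1 and lower FRET ratio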
Target sequence (P97697 whole entry, looked up): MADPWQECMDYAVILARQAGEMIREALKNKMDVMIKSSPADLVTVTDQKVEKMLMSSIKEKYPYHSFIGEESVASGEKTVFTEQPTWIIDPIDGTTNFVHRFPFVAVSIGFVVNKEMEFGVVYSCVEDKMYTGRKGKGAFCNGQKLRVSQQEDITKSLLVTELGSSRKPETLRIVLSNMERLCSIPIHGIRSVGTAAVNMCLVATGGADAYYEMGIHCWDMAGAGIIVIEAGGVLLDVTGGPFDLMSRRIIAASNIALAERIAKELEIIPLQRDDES
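Seeded CHO-M1 cells were dosed with compound at up to 46 uM, stimulated with carbachol for 30 min, then lysed in IP-One detection reagents. Higher IP1 lowers the TR-FRET signal.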
ALDH1A1 inh: qHTS Assay for Inhibitors of Aldehyde Dehydrogenase 1 (ALDH1A1); Purified ALDH1A1, NADH fluorescence, propionaldehyde substrate; AID 1030, 2008; 220,000 tested, 7.3% active; Aldehyde dehydrogenase 1A1 (Homo sapiens), P00352; Potency, µM (doses to about 75.3 µM), actives largely listed as inhibitors; active = well fitted inhibition curve with a large enough effect, not every such curve was filed as active; inconclusive = small, poorly fitted or top-dose-only effect, or another doubt; inactive = no such curve, though single readings can be large or run the other way
IMPase Li inh: qHTS Assay for Identifying the Cell-Membrane Permeable IMPase Inhibitors: Potentiation with Lithium. CHO-M1 cells, IP1 TR-FRET (IP-One), carbachol + lithium. Potency, µM (doses to about 59.4 µM), actives largely listed as inhibitors. 210,000 tested, 0.35% active. AID 1457, 2008;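 also: IP1 builds up when IMPase is blocked and the TR-FRET signal falls; nearly all actives have a fitted effect of over 50% in size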
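Concentration–response in CHO-M1 cells, lithium-potentiated; 30 min at 37C. IP1 detected by competitive TR-FRET after 10 min lysis at RT. Hill-fitted AC50.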
Hits are given with their value; 0 = inactive; ? = inconclusive; - = no result given; [ ] = dose if it differs, or a comment. Unless noted, calls follow the shape of the dose curve; as a rule, active = well fitted curve in the direction sought with a large enough effect; inconclusive = small, poorly fitted or top-dose-only effect, or another doubt; inactive = no such curve, though single readings can be large; an effect the other way counts as inactive or inconclusive.

SMILES	ALOX12 inhib	PNC inhibitor	HPGD block	IMPase cell inh	ALDH1A1 inh	IMPase Li inh
O=C(CSc1nnc2scc(-c3ccccc3)n12)N1CCN(Cc2ccccc2)CC1	0	0	0	0	0	0
CC1CCC2C(=O)N3CCCC3C(=O)N2C1c1ccc(Br)cc1 (stereo not drawn)	-	-	-	-	0[13.5 µM]	-
CC(O)CCCCn1c(=O)c2c(ncn2C)n(C)c1=O (stereo not drawn)	-	-	-	-	0	0
O=c1[nH]c(S)c(/C=C2\C=Nc3ccccc32)s1	-	-	-	-	25.1µM	-
Cc1cccc(N=Nc2c(C)[nH]n(C(N)=S)c2=O)c1C	-	-	-	-	17.8µM	0
CN1CCN(c2ncncc2-c2ccccc2Cl)CC1	-	-	-	-	0	0
COc1ccc(O)c(N)c1	-	-	-	-	25µM	0
Cc1ccc(-c2nnc(Nc3cccc(Br)c3)c3ccccc23)cc1S(=O)(=O)N1CCCCC1	-	-	-	0	-	-
Cc1sc2nc(CSc3nc4ccccc4s3)[nH]c(=O)c2c1C	-	-	-	-	7.94µM	0
COc1ccc(Cc2nn3c(-c4ccccc4OC)nnc3s2)cc1	0	0	28.2µM	0	11.2µM	0
COC(=O)N1CCC2(CC1)CN(C(c1ccccc1)c1ccccc1)C2	0	-	0	-	0	0
COc1ccc(CNC(=S)Nc2ccccc2-c2ccccc2)cc1	-	-	-	-	22µM	0
Cc1cc(C)n(-c2nc3ccccc3nc2Nc2cccc(C)c2C)n1	-	-	-	0	-	-
CC(C)(C)NC(=O)C(c1ccco1)N(Cc1ccc(F)cc1)C(=O)c1snc(C(N)=O)c1N (stereo not drawn)	0	0	0	0	0	0
O=[N+]([O-])c1c(NCCCO)cc(SCc2ccco2)c2nonc12	0	0	0	-	?	0
CCNc1ncc2nc(-c3cn(C)c4ccccc34)c(=O)n(CCC#N)c2n1	-	-	-	-	?	0
Cc1c(C(=O)N2CCC(Cc3ccccc3)CC2)sc2ncnc(N3CCC(C)CC3)c12	-	-	-	-	0	0
Cc1ccc(S(=O)(=O)n2nc(-c3ccc(Cl)cc3)nc2NCc2ccc(F)cc2)cc1	-	-	-	0	-	-
C=CC1=C(C)/C(=C/c2[nH]c(Cc3[nH]c(/C=C4\NC(=O)C(C)=C4C=C)c(C)c3CCC(=O)O)c(CCC(=O)O)c2C)NC1=O	0	-	0	-	?	0
COc1cccc(C2CC(C(F)(F)F)n3ncc(C(=O)NCC4CCCO4)c3N2)c1 (stereo not drawn)	0	0	14.1µM	0	0	0
O=C(CN1CCOCC1)N/N=C/c1cc2ccccc2nc1Cl	0	?	?	0[1.84 µM]	?	0
Cc1ccc(-c2c(C(=O)Nc3ccccc3C)c(C)[nH]c(=S)c2C#N)o1	-	-	-	-	0	11.2µM
CCOC(=O)C1CCCN(c2nnnn2-c2ccccc2)C1 (stereo not drawn)	0	0	0	0	7.1µM	0
CCOc1ccc(C2c3c(oc4ccccc4c3=O)C(=O)N2Cc2ccc3c(c2)OCO3)cc1 (stereo not drawn)	-	-	-	0	-	-
FC(F)(F)c1ccccc1-c1ccc2ncnc(NC3CCNCC3)c2c1	0	-	0	-	0	0
SMILES	ALOX12 inhib	PNC inhibitor	HPGD block	IMPase cell inh	ALDH1A1 inh	IMPase Li inh
COc1ccc(S(=O)(=O)NC(C)CCc2ccccc2)cc1 (stereo not drawn)	-	-	-	-	0.63µM	0
O=C(NNC1OC(CO)C(O)C(O)C1O)c1cccc(Br)c1 (stereo not drawn)	-	-	-	-	11µM	0
CC(=O)OCC(=O)[C@@]1(O)CCC2C3CC(C)C4=CC(=O)C=CC4(C)C3C(O)CC21C (stereo partly drawn)	0	-	0	-	0	0
O=C(Nc1ccon1)c1csc2ccccc12	0	0	25.1µM	0	?	0
COc1ccc(CNCC(=O)Nc2ccccc2-n2cccc2)cc1	-	-	-	-	28.2µM	0
CC(C)Oc1ccc(C(=O)NCc2ccco2)cc1	0	0	17.8µM	0	0	0
CCCCN=C(NNc1ccc(Br)cc1)C(=O)OCC	0	?	0	0	14µM	0
CC1CCN(S(=O)(=O)N2CCC(C(=O)NC3CCCC3)CC2)CC1	-	-	-	-	0	0
COC(=O)c1cc(=O)n(Cc2ccc3c(c2)OCO3)c(=Nc2ccccc2)s1	0	0	0	0	0.63µM	0
Cc1ccc(-c2csc(NC(=O)Cc3ccc(F)cc3)n2)o1	-	-	-	-	3.5µM	0
COCCCN1C(=O)C(O)=C(C(=O)c2ccco2)C1c1ccccc1 (stereo not drawn)	0	?	0	?	28µM	7.9µM
O=[N+]([O-])c1cc(Br)c(O)c(C=Nc2ccc(N3CCOCC3)cc2)c1	-	-	-	-	0	0
O=C(Nc1ccc(S(=O)(=O)Nc2nccs2)cc1)c1ccc(F)c(S(=O)(=O)N2CCOCC2)c1	-	-	-	-	5.01µM	0
CC1CCCCN1C(=O)CSc1nnc(Cc2ccccc2)n1C (stereo not drawn)	0	-100	0	0	0	0
